± gives the standard deviation of the averaged measurements.
Key:
Settings in all cases: concentration: 10 µM; 24 h
HCC1569 [1] = experiment: cell number relative to DMSO (% of DMSO); higher = more cells (less growth inhibition / toxicity)
Summary of the method: (§1)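 Treatment: HCC1569 and TDF cells, 800 per well in 384-well plates with RPMI and 10% FBS, were given compounds at 10 µM for 24 h at 37 °C, in triplicate. Readout: after 3.7% formaldehyde fixation, cells were stained with a rabbit anti-H1.0 antibody, an AlexaFluor 647 secondary and DAPI. Reported values are H1.0 nuclear intensity or cell number as percent of the plate control, taken as the median of replicates, with positional smoothing for HCC1569.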

TDF [2] = experiment: as above
Summary of the method: as §1

TDF [3] = experiment: H1.0 immunofluorescence intensity relative to DMSO (% of DMSO); higher = stronger H1.0 induction, active = 120 or more
Summary of the method: as §1

HCC1569 [4] = experiment: H1.0 immunofluorescence intensity relative to DMSO (% of DMSO); higher = stronger H1.0 induction, active = 140 or more
Summary of the method: as §1
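Throughout, for H1.0 immunofluorescence intensity relative to DMSO: TDF is a line of transformed human dermal fibroblasts of mesenchymal origin.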
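Throughout, for cell number relative to DMSO: TDF denotes transformed human dermal fibroblasts of mesenchymal origin.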

**Q.** `CN(C)CCCN1c2ccccc2Sc2ccc(Cl)cc21.Cl` [Chlorpromazine hydrochloride] was tested. Which cell number (HCC1569 [1]) did it give?
**A.** 88.5

**Q.** And the cell number (TDF [2])?
**A.** 64.4

**Q.** And the H1.0 immunofluorescence intensity (TDF [3])?
**A.** 135 (active)

**Q.** What about the H1.0 immunofluorescence intensity (HCC1569 [4]) of the same compound?
**A.** 144 (active)

**Q.** For `CCn1ccnc1CC1COc2ccccc2O1.Cl` (stereo not given) [Imiloxan hydrochloride], which cell number (HCC1569 [1]) is on record?
**A.** 103

**Q.** And the cell number (TDF [2])?
**A.** 105

**Q.** What about the H1.0 immunofluorescence intensity (TDF [3]) of the same compound?
**A.** 88 (inactive)

**Q.** And the H1.0 immunofluorescence intensity (HCC1569 [4])?
**A.** 100 (inactive)

**Q.** `CN1CCc2cccc3c2C1Cc1ccc(O)c(O)c1-3.Cl` (stereo not given) [Apomorphine hydrochloride hemihydrate] was tested. Which cell number (HCC1569 [1]) did it give?
**A.** 89.9

**Q.** What about the cell number (TDF [2]) of the same compound?
**A.** 87.9

**Q.** And the H1.0 immunofluorescence intensity (TDF [3])?
**A.** 94.8 (inactive)

**Q.** And the H1.0 immunofluorescence intensity (HCC1569 [4])?
**A.** 99.6 (inactive)

**Q.** How did the cell number (HCC1569 [1]) turn out when `CN1CCN(CCCN2c3ccccc3Sc3ccc(C(F)(F)F)cc32)CC1.Cl.Cl` [Trifluoperazine.2HCl] was run?
**A.** 94.5

**Q.** What about the cell number (TDF [2]) of the same compound?
**A.** 108

**Q.** And the H1.0 immunofluorescence intensity (TDF [3])?
**A.** 97 (inactive)

**Q.** What about the H1.0 immunofluorescence intensity (HCC1569 [4]) of the same compound?
**A.** 122 (inactive)

**Q.** For `CN(C)C(=O)N=NC(=O)N(C)C` [N,N,N',N'-Tetramethylazodicarboxamide], which cell number (HCC1569 [1]) is on record?
**A.** 94.8

**Q.** What about the cell number (TDF [2]) of the same compound?
**A.** 103

**Q.** And the H1.0 immunofluorescence intensity (TDF [3])?
**A.** 91.5 (inactive)

**Q.** And the H1.0 immunofluorescence intensity (HCC1569 [4])?
**A.** 99.2 (inactive)

**Q.** How did the cell number (HCC1569 [1]) turn out when `Cc1cc(O)c2c(c1)C(=O)c1cc(O)cc(O)c1C2=O` [Emodin] was run?
**A.** 98.4 ± 1.2

**Q.** And the cell number (TDF [2])?
**A.** 96.8 ± 5.4

**Q.** And the H1.0 immunofluorescence intensity (TDF [3])?
**A.** 98.6 (inactive)

**Q.** And the H1.0 immunofluorescence intensity (HCC1569 [4])?
**A.** 89.8 (inactive)

**Q.** What does the source list for `CC(C)Nc1cccnc1N1CCN(C(=O)c2cc3cc(NS(C)(=O)=O)ccc3[nH]2)CC1.CS(=O)(=O)O` [Delavirdine mesylate]?
**A.** cell number (HCC1569 [1]): 101; cell number (TDF [2]): 102; H1.0 immunofluorescence intensity (TDF [3]): 99.1 (inactive); H1.0 immunofluorescence intensity (HCC1569 [4]): 110 (inactive)

**Q.** How did the cell number (HCC1569 [1]) turn out when `Cc1nc2n(c(=O)c1CCN1CCC(c3noc4cc(F)ccc34)CC1)CCCC2` [Risperidone] was run?
**A.** 100 ± 3

**Q.** What about the cell number (TDF [2]) of the same compound?
**A.** 99.6 ± 4

**Q.** What about the H1.0 immunofluorescence intensity (TDF [3]) of the same compound?
**A.** 93.1 (inactive)

**Q.** What about the H1.0 immunofluorescence intensity (HCC1569 [4]) of the same compound?
**A.** 107 (inactive)

**Q.** Which results are given for `CN(C)C(=O)COC(=O)Cc1ccc(OC(=O)c2ccc(N=C(N)N)cc2)cc1.CS(=O)(=O)O`?
**A.** cell number (HCC1569 [1]): 99.4; cell number (TDF [2]): 115; H1.0 immunofluorescence intensity (TDF [3]): 91.2 (inactive); H1.0 immunofluorescence intensity (HCC1569 [4]): 98.5 (inactive)

**Q.** With `CCn1cc(C(=O)O)c(=O)c2cc(F)c(N3CCNCC3)nc21` [Enoxacin] as the compound, how does the cell number (HCC1569 [1]) read?
**A.** 105

**Q.** What about the cell number (TDF [2]) of the same compound?
**A.** 91.3

**Q.** What about the H1.0 immunofluorescence intensity (TDF [3]) of the same compound?
**A.** 98.8 (inactive)

**Q.** And the H1.0 immunofluorescence intensity (HCC1569 [4])?
**A.** 106 (inactive)

**Q.** Which cell number (HCC1569 [1]) does the source give for `CN1CCN(C2=Nc3cc(F)ccc3Cc3ccccc32)CC1` [Fluperlapine] here?
**A.** 104

**Q.** And the cell number (TDF [2])?
**A.** 102

**Q.** And the H1.0 immunofluorescence intensity (TDF [3])?
**A.** 100 (inactive)

**Q.** And the H1.0 immunofluorescence intensity (HCC1569 [4])?
**A.** 118 (inactive)

**Q.** What does the source list for `COc1ccc2c(c1)c(CC(=O)O)c(C)n2C(=O)c1ccc(Cl)cc1` [Indomethacin]?
**A.** cell number (HCC1569 [1]): 101 ± 1.8; cell number (TDF [2]): 106 ± 20; H1.0 immunofluorescence intensity (TDF [3]): 91.3 (inactive); H1.0 immunofluorescence intensity (HCC1569 [4]): 102 (inactive)

**Q.** Which cell number (HCC1569 [1]) does the source give for `Nc1ccn(C2CCC(CO)O2)c(=O)n1` (stereo not given) ["2',3' - Dideoxycytidine"] here?
**A.** 107

**Q.** What about the cell number (TDF [2]) of the same compound?
**A.** 87.5

**Q.** And the H1.0 immunofluorescence intensity (TDF [3])?
**A.** 100 (inactive)

**Q.** What about the H1.0 immunofluorescence intensity (HCC1569 [4]) of the same compound?
**A.** 101 (inactive)

**Q.** Which results are given for `CC(C)Cc1ccc(C(C)C(=O)O)cc1` (stereo not drawn) [S(+)-Ibuprofen]?
**A.** cell number (HCC1569 [1]): 103; cell number (TDF [2]): 108; H1.0 immunofluorescence intensity (TDF [3]): 96 (inactive); H1.0 immunofluorescence intensity (HCC1569 [4]): 90.5 (inactive)

**Q.** For `O=C(O)Cc1c[nH]c2ccc(O)cc12` [(5-hydroxy-3H-indol-3-yl)acetic acid], which cell number (HCC1569 [1]) is on record?
**A.** 105

**Q.** And the cell number (TDF [2])?
**A.** 94.7

**Q.** And the H1.0 immunofluorescence intensity (TDF [3])?
**A.** 94.7 (inactive)

**Q.** What about the H1.0 immunofluorescence intensity (HCC1569 [4]) of the same compound?
**A.** 103 (inactive)

**Q.** For `O=C([O-])c1cc2cc(Cc3cccnc3)ccc2o1.[Na+]` [Furegrelate sodium], which cell number (HCC1569 [1]) is on record?
**A.** 102

**Q.** And the cell number (TDF [2])?
**A.** 102

**Q.** And the H1.0 immunofluorescence intensity (TDF [3])?
**A.** 88.5 (inactive)

**Q.** What about the H1.0 immunofluorescence intensity (HCC1569 [4]) of the same compound?
**A.** 93.7 (inactive)

**Q.** For `C=C1CCC2C(C)(CO)C(O)CCC2(C)C1CC=C1C(=O)OCC1O` (stereo not given) [Andrographolide], which cell number (HCC1569 [1]) is on record?
**A.** 83.1

**Q.** And the cell number (TDF [2])?
**A.** 68.6

**Q.** And the H1.0 immunofluorescence intensity (TDF [3])?
**A.** 109 (inactive)

**Q.** And the H1.0 immunofluorescence intensity (HCC1569 [4])?
**A.** 113 (inactive)

**Q.** What does the source list for `C=CCCCCCCCCC(=O)O` [10-Undecenoic acid]?
**A.** cell number (HCC1569 [1]): 102; cell number (TDF [2]): 103; H1.0 immunofluorescence intensity (TDF [3]): 104 (inactive); H1.0 immunofluorescence intensity (HCC1569 [4]): 105 (inactive)

**Q.** Which results are given for `CC(C)NCC(O)COc1ccc(CCOCC2CC2)cc1.Cl` (stereo not given) [Betaxolol.HCl]?
**A.** cell number (HCC1569 [1]): 103; cell number (TDF [2]): 98; H1.0 immunofluorescence intensity (TDF [3]): 90.4 (inactive); H1.0 immunofluorescence intensity (HCC1569 [4]): 102 (inactive)

**Q.** `CCCCCCCCCCCCCCCC(=O)NCCO` [Palmitylethanolamide] was tested. Which cell number (HCC1569 [1]) did it give?
**A.** 99.8

**Q.** And the cell number (TDF [2])?
**A.** 104

**Q.** And the H1.0 immunofluorescence intensity (TDF [3])?
**A.** 96.8 (inactive)

**Q.** And the H1.0 immunofluorescence intensity (HCC1569 [4])?
**A.** 95.5 (inactive)

**Q.** Which cell number (HCC1569 [1]) does the source give for `Cl.c1ccc(C2CN3CCSC3=N2)cc1` (single isomer, unassigned; (-)) [(-)-Tetramisole hydrochloride] here?
**A.** 108

**Q.** What about the cell number (TDF [2]) of the same compound?
**A.** 97.3

**Q.** What about the H1.0 immunofluorescence intensity (TDF [3]) of the same compound?
**A.** 92.4 (inactive)

**Q.** What about the H1.0 immunofluorescence intensity (HCC1569 [4]) of the same compound?
**A.** 98.7 (inactive)

**Q.** Which results are given for `COc1ccc(Cl)cc1C(=O)NCCc1ccc(S(=O)(=O)NC(=O)NC2CCCCC2)cc1` [Glyburide]?
**A.** cell number (HCC1569 [1]): 107; cell number (TDF [2]): 102; H1.0 immunofluorescence intensity (TDF [3]): 90.2 (inactive); H1.0 immunofluorescence intensity (HCC1569 [4]): 109 (inactive)

**Q.** What does the source list for `CC(=O)OC1(C(C)=O)CCC2C3CC(C)C4=CC(=O)CCC4(C)C3CCC21C` (stereo not given) [Medroxyprogesterone 17-Acetate]?
**A.** cell number (HCC1569 [1]): 105; cell number (TDF [2]): 112; H1.0 immunofluorescence intensity (TDF [3]): 102 (inactive); H1.0 immunofluorescence intensity (HCC1569 [4]): 89.3 (inactive)

**Q.** Which results are given for `NNC(=O)c1ccncc1` [Isoniazid]?
**A.** cell number (HCC1569 [1]): 105; cell number (TDF [2]): 104; H1.0 immunofluorescence intensity (TDF [3]): 89.6 (inactive); H1.0 immunofluorescence intensity (HCC1569 [4]): 110 (inactive)

**Q.** `CCCCCCCCCCCCCC=CC(O)C(CO)NC(=O)CCCCC` (stereo not given) [C6 Ceramide] was tested. Which cell number (HCC1569 [1]) did it give?
**A.** 100

**Q.** What about the cell number (TDF [2]) of the same compound?
**A.** 59.7

**Q.** What about the H1.0 immunofluorescence intensity (TDF [3]) of the same compound?
**A.** 151 (active)

**Q.** And the H1.0 immunofluorescence intensity (HCC1569 [4])?
**A.** 101 (inactive)
